PubChem BioAssay

experiment: TOR pathway CIT2 reporter hit retest – S. cerevisiae, GFP fusion, cherry picks, mother/daughter gates, confirmation (AID 2274); conditions: S. cerevisiae CIT2-GFP strain, flow cytometry, 3 h; measured here: mother cell gate; at 10 µM; stronger effect = higher value

Row | Compound | GFP response, % of DMSO [%]
1 | Cc1ccc(/C=C/C(=O)N2CC(C)CC(C)C2)o1 (configuration not stated) | 105
2 | CCOc1c(Br)ccc2c1sc1nc[nH]c(=O)c12 | 100
3 | Cc1cc(NC(=O)c2cc3ccccc3o2)ccc1NC(=O)c1ccccc1 | 99.7
4 | COc1ccc(C(=O)Nc2cccc(C)c2)cc1 | 108
5 | O=C1c2ccccc2C(=O)c2c([N+](=O)[O-])ccc(O)c21 | 82.8
6 | Nc1ccccc1NC(=O)c1ccccc1 | 103
7 | Cc1ccccc1N1C(=O)c2cccc3c(N(C)CCO)ccc(c23)C1=O | 100
8 | O=C(/C=C/c1ccccc1)Nc1ncn[nH]1 | 94.5
9 | CCCCCCCCC/C(=N\O)c1ccccn1 | 97.1
10 | COc1cccc2c1Oc1ncccc1N(C(=O)CCC(=O)NCc1ccc(C)cc1)C2 | 98.1
11 | C/C(=N\NC(=O)c1ccc(Br)cc1)c1ccccc1 | 98.5
12 | NS(=O)(=O)c1ccc(S(=O)(=O)c2ccccc2)nc1 | 102
13 | Cc1nn(Cc2ccc([N+](=O)[O-])cc2)c(=O)n1-c1cccc(Cl)c1 | 99.7
14 | O=C(c1ccccc1Br)N1CCN(c2ccccc2)CC1 | 94.4
15 | Cc1c(NC(=O)Nc2ccc3c(c2)OCO3)c(=O)n(-c2ccccc2)n1C | 95.6
16 | COc1ccc(C(=O)/C=C/c2ccccc2C(F)(F)F)cc1 | 107
17 | CCc1noc(C)c1C(=O)Nc1nc(-c2cc(C)ccc2C)c(C)s1 | 107
18 | CC(C)(C)n1nc(-c2ccc(Cl)cc2)c2c(N)ncnc21 | 42.4
19 | O=c1oc2cc(Oc3c([N+](=O)[O-])cc(C(F)(F)F)cc3[N+](=O)[O-])ccc2c2c1CCCC2 | 94.4
20 | Cc1occc1-c1nnc(-c2cc([N+](=O)[O-])cc([N+](=O)[O-])c2)o1 | 81.8
21 | CCOc1ccc(Nc2ccc(C(=O)O)cc2[N+](=O)[O-])cc1 | 96.8
22 | Cc1nnc(NC(=O)c2csc3c2CCC(C)C3)s1 (configuration not stated) | 77.3
